# Measurements from publication PMC5540273 (PLoS ONE, 2017).
# Where two headings read alike, the source gives them in different places.
# Legend:
# Details in all cases: n = 1
# [1] = tested on: TNIK
# [2] = tested on: TNK1
# [3] = tested on: TNK2
# [4] = tested on: TNNI3K
# [5] = tested on: T1, TRKA
# T1 construct: gene NTRK1
# [6] = tested on: TRKB
# [7] = tested on: T2, TRKC
# T2 construct: gene NTRK3
# [8] = tested on: TRPM6
# [9] = tested on: TSSK1B
# [10] = tested on: TSSK3
# [11] = tested on: TTK
# [12] = tested on: TXK
# [13] = tested on: TYK2(JH1domain-catalytic)
# [14] = tested on: TYK2(JH2domain-pseudokinase)
# [15] = tested on: TYRO3
# [16] = tested on: ULK1
# [17] = tested on: ULK2
# [18] = tested on: ULK3
# [19] = tested on: T3, VEGFR2
# T3 construct: gene KDR
# [20] = tested on: T4, VPS34
# T4 construct: gene PIK3C3
# [21] = concentration: 1 μM, replicates: in singlicate
# 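Note: KINOMEscan kinase panel screen.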
smiles,measurement,setting,value
NC(=O)c1nnc2ccccc2c1N,%Inh,[1]; [21],3%
same,%Inh,[2]; [21],0%
same,%Inh,[3]; [21],0%
same,%Inh,[4]; [21],5%
same,%Inh,[5]; [21],74%
same,%Inh,[6]; [21],20%
same,%Inh,[7]; [21],10%
same,%Inh,[8]; [21],24%
same,%Inh,[9]; [21],5%
same,%Inh,[10]; [21],11%
same,%Inh,[11]; [21],12%
same,%Inh,[12]; [21],4%
same,%Inh,[13]; [21],44%
same,%Inh,[14]; [21],38%
same,%Inh,[15]; [21],2%
same,%Inh,[16]; [21],24%
same,%Inh,[17]; [21],0%
same,%Inh,[18]; [21],29%
same,%Inh,[19]; [21],16%
same,%Inh,[20]; [21],20%
O=S(=O)(c1ccc(-c2ccnc3[nH]ccc23)cc1)N1CCCC1 [GSK846226],%Inh,[1]; [21],0%
same,%Inh,[2]; [21],0%
same,%Inh,[3]; [21],9%
same,%Inh,[4]; [21],3%
same,%Inh,[5]; [21],69%
same,%Inh,[6]; [21],0%
same,%Inh,[7]; [21],0%
same,%Inh,[8]; [21],26%
same,%Inh,[9]; [21],10%
same,%Inh,[10]; [21],18%
same,%Inh,[11]; [21],20%
same,%Inh,[12]; [21],9%
same,%Inh,[13]; [21],62%
same,%Inh,[14]; [21],20%
same,%Inh,[15]; [21],0%
same,%Inh,[16]; [21],19%
same,%Inh,[17]; [21],0%
same,%Inh,[18]; [21],27%
same,%Inh,[19]; [21],15%
same,%Inh,[20]; [21],46%
CC1=C(C(=O)Nc2cc3cn[nH]c3cc2F)C(c2ccc(C(F)(F)F)cc2)CC(=O)N1 (stereo not drawn) [GSK429286],%Inh,[1]; [21],0%
same,%Inh,[2]; [21],0%
same,%Inh,[3]; [21],15%
same,%Inh,[4]; [21],3%
same,%Inh,[5]; [21],0%
same,%Inh,[6]; [21],0%
same,%Inh,[7]; [21],0%
same,%Inh,[8]; [21],0%
same,%Inh,[9]; [21],13%
same,%Inh,[10]; [21],14%
same,%Inh,[11]; [21],25%
same,%Inh,[12]; [21],21%
same,%Inh,[13]; [21],14%
same,%Inh,[14]; [21],3%
same,%Inh,[15]; [21],12%
same,%Inh,[16]; [21],0%
same,%Inh,[17]; [21],0%
same,%Inh,[18]; [21],34%
same,%Inh,[19]; [21],0%
same,%Inh,[20]; [21],0%
Cc1cccc(-c2nc(Nc3ccncc3)c3ccccc3n2)n1 [GW855857],%Inh,[1]; [21],29%
same,%Inh,[2]; [21],39%
same,%Inh,[3]; [21],0%
same,%Inh,[4]; [21],20%
same,%Inh,[5]; [21],0%
same,%Inh,[6]; [21],0%
same,%Inh,[7]; [21],0%
same,%Inh,[8]; [21],0%
same,%Inh,[9]; [21],0%
same,%Inh,[10]; [21],0%
same,%Inh,[11]; [21],10%
same,%Inh,[12]; [21],11%
same,%Inh,[13]; [21],8%
same,%Inh,[14]; [21],40%
same,%Inh,[15]; [21],0%
same,%Inh,[16]; [21],0%
same,%Inh,[17]; [21],0%
same,%Inh,[18]; [21],8%
same,%Inh,[19]; [21],0%
same,%Inh,[20]; [21],52%
Fc1cc(Cl)ccc1Nc1ccnc2cc(I)ccc12 [GW551191],%Inh,[1]; [21],31%
same,%Inh,[2]; [21],6%
same,%Inh,[3]; [21],10%
same,%Inh,[4]; [21],15%
same,%Inh,[5]; [21],0%
same,%Inh,[6]; [21],37%
same,%Inh,[7]; [21],24%
same,%Inh,[8]; [21],0%
same,%Inh,[9]; [21],32%
same,%Inh,[10]; [21],3%
same,%Inh,[11]; [21],0%
same,%Inh,[12]; [21],28%
same,%Inh,[13]; [21],13%
same,%Inh,[14]; [21],16%
same,%Inh,[15]; [21],18%
same,%Inh,[16]; [21],3%
same,%Inh,[17]; [21],0%
same,%Inh,[18]; [21],0%
same,%Inh,[19]; [21],6%
same,%Inh,[20]; [21],2%
COc1cccc(NC(=O)NC2CCN(c3ccnc(Nc4ccc(F)cc4)n3)C2)c1 (stereo not drawn) [GSK1379721],%Inh,[1]; [21],0%
same,%Inh,[2]; [21],0%
same,%Inh,[3]; [21],0%
same,%Inh,[4]; [21],2%
same,%Inh,[5]; [21],42%
same,%Inh,[6]; [21],59%
same,%Inh,[7]; [21],80%
same,%Inh,[8]; [21],26%
same,%Inh,[9]; [21],9%
same,%Inh,[10]; [21],23%
same,%Inh,[11]; [21],9%
same,%Inh,[12]; [21],41%
same,%Inh,[13]; [21],26%
same,%Inh,[14]; [21],52%
same,%Inh,[15]; [21],0%
same,%Inh,[16]; [21],13%
same,%Inh,[17]; [21],0%
same,%Inh,[18]; [21],9%
same,%Inh,[19]; [21],10%
same,%Inh,[20]; [21],7%
Cl.Oc1ccc(-c2nc(-c3ccccc3)[nH]c2-c2ccncc2)cc1 [SB-428218],%Inh,[1]; [21],0%
same,%Inh,[2]; [21],0%
same,%Inh,[3]; [21],10%
same,%Inh,[4]; [21],0%
same,%Inh,[5]; [21],0%
same,%Inh,[6]; [21],63%
same,%Inh,[7]; [21],64%
same,%Inh,[8]; [21],0%
same,%Inh,[9]; [21],0%
same,%Inh,[10]; [21],0%
same,%Inh,[11]; [21],0%
same,%Inh,[12]; [21],8%
same,%Inh,[13]; [21],100%
same,%Inh,[14]; [21],67%
same,%Inh,[15]; [21],0%
same,%Inh,[16]; [21],8%
same,%Inh,[17]; [21],0%
same,%Inh,[18]; [21],6%
same,%Inh,[19]; [21],0%
same,%Inh,[20]; [21],0%
Cc1cccc(-c2cc(Nc3ccncc3)c3ccccc3n2)n1 [GSK223675],%Inh,[1]; [21],0%
same,%Inh,[2]; [21],0%
same,%Inh,[3]; [21],0%
same,%Inh,[4]; [21],0%
same,%Inh,[5]; [21],0%
same,%Inh,[6]; [21],0%
same,%Inh,[7]; [21],0%
same,%Inh,[8]; [21],0%
same,%Inh,[9]; [21],0%
same,%Inh,[10]; [21],11%
same,%Inh,[11]; [21],0%
same,%Inh,[12]; [21],87%
same,%Inh,[13]; [21],0%
same,%Inh,[14]; [21],22%
same,%Inh,[15]; [21],0%
same,%Inh,[16]; [21],13%
same,%Inh,[17]; [21],0%
same,%Inh,[18]; [21],6%
same,%Inh,[19]; [21],15%
same,%Inh,[20]; [21],0%
Cc1ccc(NC(=O)Nc2cccc(C(F)(F)F)c2)cc1 [GSK955403],%Inh,[1]; 1 µM,3%
same,%Inh,[2]; 1 µM,17%
same,%Inh,[3]; 1 µM,2%
same,%Inh,[4]; 1 µM,0%
same,%Inh,[5]; 1 µM,0%
same,%Inh,[6]; 1 µM,0%
same,%Inh,[7]; 1 µM,0%
same,%Inh,[8]; 1 µM,0%
same,%Inh,[9]; 1 µM,0%
same,%Inh,[10]; 1 µM,8%
same,%Inh,[11]; 1 µM,19%
same,%Inh,[12]; 1 µM,38%
same,%Inh,[13]; 1 µM,24%
same,%Inh,[14]; 1 µM,0%
same,%Inh,[15]; 1 µM,16%
same,%Inh,[16]; 1 µM,0%
same,%Inh,[17]; 1 µM,6%
same,%Inh,[18]; 1 µM,0%
same,%Inh,[19]; 1 µM,0%
same,%Inh,[20]; 1 µM,0%
